Screening data deposited in PubChem BioAssay by National Center for Advancing Translational Sciences (NCATS).
DT40 TDP1 no CPT – qHTS for Inhibitors of human tyrosyl-DNA phosphodiesterase 1 (TDP1): qHTS in cells in absence of CPT. actives 15% (n = 420,000). DT40 Tdp1-/- hTDP1 cells, no CPT, ATP luminescence, 48 h. Potency, µM (top dose mostly 46.2 µM), inactives show top-dose activity change, negative = growth inhibition, actives largely listed as inhibitors; also: potency is read from the fitted curve at half-maximal effect; nearly all actives have a fitted effect of over 55% in size
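Chicken DT40 Tdp1-/- cells stably complemented with human TDP1 were seeded at 400 cells/well with DMSO in place of 20 nM camptothecin. After compound pinning, cells grew at least 48 hr at 37 °C; viability read by CellTiter-Glo luminescence.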
IL-1B inflam inh – inflammasome signaling inhibition, IL-1 beta readout; THP-1 LPS/ATP IL-1B secretion, AlphaLISA, 16 h; hits give low values; activity change, % at 57.5 µM; actives 4.7% (n = 360,000); AID 743279; in the data active = activity change below about -50%; inconclusive = mostly about -30% to -49%
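Secreted IL-1B measured by AlphaLISA bead assay after 16 h compound exposure of THP-1 cells; compounds (final up to 57.5 uM) added 1 h before LPS (250 ng/mL) and ATP (1.25 mM) stimulation; lower signal means less secretion.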
HT1080-NT tox – kills 2HG-producing HT-1080-NT fibrosarcoma cells; actives 1.6% (n = 360,000); Potency, µM (titrated, usually from 46.1 µM), without a hit: at the top dose activity, negative = less viability, usual class: cytotoxic; HT-1080-NT fibrosarcoma viability, CellTiter-Glo ATP luminescence, 48 h;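 also: NT is the 2HG producing partner of a matched IDH1 knockdown line; potency is read from the fitted curve at half-maximal effect; 0% = DMSO-treated cells and -100% = media-only wells without cells; nearly all actives have a fitted effect of over 55% in size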
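Fibrosarcoma NT cells, 750 per well in 5% FBS RPMI, were exposed to compound for 48 hours. Viability: CellTiter-Glo luminescence.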
TDP1 cell CPT – growth inhibition of DT40 Tdp1-/-;hTDP1 cells with camptothecin (screen for TDP1 inhibitors); chicken DT40 Tdp1-/-;hTDP1 cells + 20 nM CPT, ATP luminescence, 48 h; Potency, µM (series often up to 46.2 µM), for inactives: at the top dose activity change, negative = growth inhibition, most hits filed as inhibitors; actives 12% (n = 420,000); AID 686979; also: potency is read from the fitted curve at half-maximal effect; nearly all actives have a fitted effect of over 55% in size
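Chicken DT40 Tdp1-/- cells stably complemented with human TDP1 were seeded at 400 cells/well in medium containing 20 nM camptothecin, exposed to pin-transferred compounds, and grown at 37 °C for at least 48 hr. Viability was read as ATP luminescence.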
HT1080 IDH1KD tx – HT-1080 IDH1 knockdown cell toxicity (counter line); HT-1080 IDH1 knockdown viability, ATP luminescence, 48 h; Potency, µM (series often up to 46.1 µM), without a hit: at the highest dose activity, negative = toxicity, usual class: cytotoxic; actives 2% (n = 360,000); AID 686971;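 also: potency is read from the fitted curve at half-maximal effect; 0% = DMSO wells and -100% = cell-free medium wells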
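Assay cells: HT-1080 with IDH1 knockdown, 750 per well, RPMI/5% FBS. Exposure: 48 h at 37 °C following 2 h pre-incubation. Read: CellTiter-Glo luminescence; fitted concentration-response, curve class assigned.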
ALOX12 inh – inhibitors of human 12S-lipoxygenase ALOX12; P18054; Potency, µM (highest dose often 108 µM), for the others: at the top dose activity change, negative = inhibition, usual class: inhibitors; purified 12hLO, xylenol orange hydroperoxide absorbance; AID 1671190; actives 1.1% (n = 580,000); also: potency is read from the fitted curve at half-maximal effect
Target sequence (P18054 whole entry, looked up): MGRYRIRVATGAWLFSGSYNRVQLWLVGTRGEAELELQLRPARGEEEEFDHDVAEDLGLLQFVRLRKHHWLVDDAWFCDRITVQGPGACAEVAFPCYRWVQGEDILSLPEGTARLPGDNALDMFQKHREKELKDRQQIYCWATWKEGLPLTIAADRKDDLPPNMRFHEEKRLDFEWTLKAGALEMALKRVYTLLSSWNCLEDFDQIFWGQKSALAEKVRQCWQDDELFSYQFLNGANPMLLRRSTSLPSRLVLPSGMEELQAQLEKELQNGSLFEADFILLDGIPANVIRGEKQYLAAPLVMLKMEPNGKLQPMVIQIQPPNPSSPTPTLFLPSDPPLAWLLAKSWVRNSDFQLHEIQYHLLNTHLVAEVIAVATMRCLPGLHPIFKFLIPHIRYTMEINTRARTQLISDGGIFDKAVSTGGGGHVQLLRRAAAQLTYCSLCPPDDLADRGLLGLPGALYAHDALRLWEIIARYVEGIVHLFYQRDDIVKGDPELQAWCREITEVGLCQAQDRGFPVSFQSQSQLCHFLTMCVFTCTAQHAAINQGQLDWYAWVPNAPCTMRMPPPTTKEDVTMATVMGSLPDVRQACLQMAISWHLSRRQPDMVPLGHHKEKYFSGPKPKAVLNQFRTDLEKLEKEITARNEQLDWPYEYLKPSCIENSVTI
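Purified human 12hLO (150 nM final) in 25 mM Hepes, 0.01% Triton X-100, pH 7.0 was preincubated 15 min at room temperature with compound. Then 40 uM arachidonic acid was added, 30 min. Hydroperoxide was read by Fe-XO absorbance ratio 573/405 nm.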
* = called active by the depositor; [ ] = another dose, or the depositor's remark. The entries come from a sample that favours hits as a whole. Unless noted, calls follow the shape of the dose curve; as a rule, active = well fitted curve in the direction sought with a large enough effect; inconclusive = small, poorly fitted or top-dose-only effect, or another doubt; inactive = no such curve, though single readings can be large; an effect the other way counts as inactive or inconclusive. Unless noted, % is scaled to controls: 0 for no effect and ±100 for the full control effect.

What do the screens show for `COc1ccc(C(=O)N2CCN(c3cc(C(F)(F)F)ncn3)CC2)cc1OC`?
ALOX12 inh: -7.4%

How did CC[C@]1(C(=O)OC)[C@H]2C(=O)N(Cc3ccccc3)C(=O)[C@H]2[C@H]2CN=C(SCC3CC3)N21 do in these assays?
DT40 TDP1 no CPT: inconclusive; IL-1B inflam inh: 48.0; HT1080-NT tox: 11.1%; TDP1 cell CPT: inconclusive; HT1080 IDH1KD tx: 11.0%; ALOX12 inh: -30.7%

What do the screens show for `COc1ccc2c(/C=C/c3cc[n+](C)cc3)c[nH]c2c1`?
DT40 TDP1 no CPT: 7.31µM*; IL-1B inflam inh: 26.1; HT1080-NT tox: -22.1%; TDP1 cell CPT: 9.2µM*; HT1080 IDH1KD tx: -2.3%; ALOX12 inh: inconclusive

Results for Cn1cccc1C(=O)C(=O)Nc1cc(Cl)cc(Cl)c1 ?
DT40 TDP1 no CPT: 14.6µM*; IL-1B inflam inh: 1.0; HT1080-NT tox: inconclusive; TDP1 cell CPT: 16.4µM*; HT1080 IDH1KD tx: inconclusive; ALOX12 inh: 87.1%

What do the screens show for `COc1ccc(-c2nn(C)c3sc(C(=O)N4CCN(c5cc(Cl)ccc5C)CC4)cc23)cc1OC`?
DT40 TDP1 no CPT: 18.4µM*; TDP1 cell CPT: 14.6µM*; ALOX12 inh: -23.9%

How did COc1ccc(CNC(=O)c2nc(SCc3ccc(C)cc3)ncc2Cl)cc1 do in these assays?
DT40 TDP1 no CPT: inconclusive; TDP1 cell CPT: -10.4%; ALOX12 inh: -13.1%

How did Cc1ccc2c(c1)N(C(=O)CCC(=O)N1CCN(c3cccc(C)c3C)CC1)CCO2 do in these assays?
DT40 TDP1 no CPT: 18.4µM*; IL-1B inflam inh: -8.2; HT1080-NT tox: inconclusive; TDP1 cell CPT: 16.4µM*; HT1080 IDH1KD tx: -28.9%; ALOX12 inh: 1.2%

How did CCc1nn(CCCC(=O)NC2CCCCC2C)c(=O)c2cc3occc3n12 (stereo not drawn) do in these assays?
DT40 TDP1 no CPT: 25.9µM*; IL-1B inflam inh: 2.6; HT1080-NT tox: 4.6%; TDP1 cell CPT: inconclusive; HT1080 IDH1KD tx: 4.4%; ALOX12 inh: -15.3%

What do the screens show for `Cc1ccc(NC(=O)CC(C)n2ccc(C)n2)c(Cl)c1` (stereo not drawn)?
ALOX12 inh: 8.5%

How did Cc1ccc(COC(=O)c2cc(=O)c3ccccc3o2)cc1 do in these assays?
ALOX12 inh: 2.0%

Results for CCOCCCNC(=O)C(c1ccc(C)cc1)N(Cc1ccc2c(c1)OCO2)C(=O)c1ccccc1O (stereo not drawn) ?
DT40 TDP1 no CPT: 16.4µM*; TDP1 cell CPT: 23.1µM*; ALOX12 inh: 4.4%

Results for CCn1cc(CN2CC[C@H](CO)[C@H](N(C)C)C2)c(C)n1 ?
ALOX12 inh: 1.9%

What do the screens show for `CCCCCCCCN1C(=O)[C@H](CC(=O)NCc2ccccc2)C[C@@]2(C(=O)OC)CC(C)(C)CC=C12`?
DT40 TDP1 no CPT: 5.17µM*; IL-1B inflam inh: -25.5; HT1080-NT tox: inconclusive; TDP1 cell CPT: 3.66µM*; HT1080 IDH1KD tx: inconclusive; ALOX12 inh: -12.5%

How did Cc1cc2nc(N3CCN(C(=O)c4cccs4)CC3)sc2cc1C do in these assays?
DT40 TDP1 no CPT: inconclusive; IL-1B inflam inh: 9.6; HT1080-NT tox: 18.0%; TDP1 cell CPT: -21.7%; HT1080 IDH1KD tx: 8.6%; ALOX12 inh: 13.3%

Results for COc1ccc(Cl)cc1-c1ccc2c(c1)C(=O)N1CCN(C(=O)c3ccco3)C[C@H]1C(=O)N2 ?
ALOX12 inh: -4.1%

How did CC1CC2(CCCCC2)Nc2ccc3ccccc3c21 (stereo not drawn) do in these assays?
DT40 TDP1 no CPT: inconclusive; IL-1B inflam inh: 30.4; HT1080-NT tox: 1.9%; TDP1 cell CPT: 20.6µM*; HT1080 IDH1KD tx: -6.0%; ALOX12 inh: inconclusive

What do the screens show for `COC(=O)c1cc2c(c3c4cc(OC)ccc4n(S(=O)(=O)c4ccc(C)cc4)c13)C(=O)N(C)C2`?
ALOX12 inh: -6.6%

What do the screens show for `O=C(Nc1cccc(C(F)(F)F)c1)N[C@H]1CO[C@H]2[C@@H]1OC[C@@H]2n1cc(-c2ccccn2)nn1`?
ALOX12 inh: -23.5%

What do the screens show for `Cc1cn(CC(=O)N2CC[C@@](C)(O)[C@@H](Cc3ccccc3)C2)c(=O)[nH]c1=O`?
ALOX12 inh: 48.5%

How did c1ccc(COc2ccc(CNc3ccc(Oc4ccccc4)cc3)cc2)cc1 do in these assays?
ALOX12 inh: 2.1%

Results for Cc1cccc(N2CCN(C(=O)CCC(=O)N3CC(C)Oc4ccccc43)CC2)c1C (stereo not drawn) ?
DT40 TDP1 no CPT: 13µM*; IL-1B inflam inh: -18.3; HT1080-NT tox: -25.9%; TDP1 cell CPT: 16.4µM*; HT1080 IDH1KD tx: -9.1%; ALOX12 inh: 6.4%

What do the screens show for `Cc1ccc(OCCn2cc(C(=O)c3ccco3)c3ccccc32)cc1C`?
DT40 TDP1 no CPT: 18.4µM*; TDP1 cell CPT: 14.6µM*; ALOX12 inh: -17.6%

What do the screens show for `COc1ccc(-n2nc(C3CCN(C(=O)Cc4cccc(Cl)c4)CC3)[nH]c2=O)cc1`?
ALOX12 inh: 4.0%

How did CCOc1ccc(S(=O)(=O)N2CCCCC2)cc1NC(=O)Cc1cccc(C(F)(F)F)c1 do in these assays?
DT40 TDP1 no CPT: inconclusive; IL-1B inflam inh: 36.4; HT1080-NT tox: -12.0%; TDP1 cell CPT: inconclusive; HT1080 IDH1KD tx: -6.8%; ALOX12 inh: 13.7%

How did c1cnc2ccc(C(c3nnnn3C3CCCC3)N3CCN(c4nc5ccccc5s4)CC3)cc2c1 (stereo not drawn) do in these assays?
DT40 TDP1 no CPT: inconclusive; IL-1B inflam inh: -53.0*; HT1080-NT tox: -3.6%; TDP1 cell CPT: inconclusive; HT1080 IDH1KD tx: -11.2%; ALOX12 inh: 0.0%

What do the screens show for `Cc1cccc(C(O)(C(=O)NNc2ccc3ccccc3n2)c2cccc(C)c2)c1`?
DT40 TDP1 no CPT: 6.51µM*; IL-1B inflam inh: 22.1; HT1080-NT tox: inconclusive; TDP1 cell CPT: 6.51µM*; HT1080 IDH1KD tx: inconclusive; ALOX12 inh: -13.8%

How did O=C(C1CCCCC1)N(Cc1cccs1)C1CC1 do in these assays?
ALOX12 inh: 1.5%

How did Cc1cc(C)n(-c2nc3ccccc3nc2N2CCN(C(=O)c3ccc(Cl)cc3)CC2)n1 do in these assays?
DT40 TDP1 no CPT: inconclusive; IL-1B inflam inh: -58.7*; HT1080-NT tox: -25.5%; TDP1 cell CPT: inconclusive; HT1080 IDH1KD tx: inconclusive; ALOX12 inh: -18.5%

How did O=C1CC2(CCN(C(=O)c3ccc(Br)cc3)CC2)Oc2ccccc21 do in these assays?
DT40 TDP1 no CPT: 18.4µM*; IL-1B inflam inh: -51.5*; HT1080-NT tox: -0.9%; TDP1 cell CPT: inconclusive; HT1080 IDH1KD tx: -16.2%; ALOX12 inh: -7.6%

What do the screens show for `Cc1nc(NC(=O)c2cccnc2)ccc1Br`?
DT40 TDP1 no CPT: inconclusive; IL-1B inflam inh: -21.7; HT1080-NT tox: 7.5%; TDP1 cell CPT: -23.0%; HT1080 IDH1KD tx: 12.3%; ALOX12 inh: 8.5%

How did Cc1cccc(C)c1OCc1nc2ccccc2c(=O)n1/N=C/c1ccc(OCC(=O)O)cc1 do in these assays?
DT40 TDP1 no CPT: inconclusive; IL-1B inflam inh: 6.4; HT1080-NT tox: -8.2%; TDP1 cell CPT: -25.5%; HT1080 IDH1KD tx: -3.0%; ALOX12 inh: -6.1%
